# In publication PMC7862700, “An all-to-all approach to the identification of sequence-specific readers for epigenetic DNA modifications on cytosine”:
# Tests used:
# Assay in all cases: DAPPL (digital affinity profiling via proximity ligation, sequencing); 10 mM Tris-HCl pH 7.5, 50 mM NaCl, 1 mM DTT, 4% glycerol, room temperature, 30 min; GST-TFs on glutathione beads, 16-mer random dsDNA library, 0.1% formaldehyde crosslink after washing; high values mean tight binding
# Conditions in all cases: protein: recombinant; tags: N-terminal GST; dsDNA, one strand shown
# FLI1 = biological target: T1, FLI1 (Homo sapiens, UniProt Q01543 1-452)
# T1 sequence: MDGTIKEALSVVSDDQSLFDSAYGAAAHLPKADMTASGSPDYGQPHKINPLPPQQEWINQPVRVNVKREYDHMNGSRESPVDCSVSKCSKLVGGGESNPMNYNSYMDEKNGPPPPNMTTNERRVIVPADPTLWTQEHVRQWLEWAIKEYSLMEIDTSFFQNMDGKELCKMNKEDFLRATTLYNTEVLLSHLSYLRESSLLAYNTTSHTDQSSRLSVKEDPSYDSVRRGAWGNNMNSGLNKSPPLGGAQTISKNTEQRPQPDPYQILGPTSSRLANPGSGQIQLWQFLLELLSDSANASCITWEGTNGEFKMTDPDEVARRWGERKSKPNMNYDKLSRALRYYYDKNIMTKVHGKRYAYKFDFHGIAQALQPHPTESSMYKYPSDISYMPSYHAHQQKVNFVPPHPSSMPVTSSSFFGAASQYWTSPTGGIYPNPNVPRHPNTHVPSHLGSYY
# In short: (§1)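 Each value of binding signal is a hexamer's read frequency for a factor divided by the same hexamer's frequency in the tag-only sample. Barcoded, bead-captured GST fusions of human transcription factors made in yeast were pooled with that sample and incubated with 200 nmole of a random double-stranded 16-mer DNA library in Tris/NaCl/DTT/glycerol buffer at room temperature for 30 min. Washing, 0.1% formaldehyde crosslinking, proximity ligation, PCR and Illumina NextSeq500 sequencing followed.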
# ELK1 = biological target: T2, ELK1 (Homo sapiens, UniProt P19419 1-428)
# T2 sequence: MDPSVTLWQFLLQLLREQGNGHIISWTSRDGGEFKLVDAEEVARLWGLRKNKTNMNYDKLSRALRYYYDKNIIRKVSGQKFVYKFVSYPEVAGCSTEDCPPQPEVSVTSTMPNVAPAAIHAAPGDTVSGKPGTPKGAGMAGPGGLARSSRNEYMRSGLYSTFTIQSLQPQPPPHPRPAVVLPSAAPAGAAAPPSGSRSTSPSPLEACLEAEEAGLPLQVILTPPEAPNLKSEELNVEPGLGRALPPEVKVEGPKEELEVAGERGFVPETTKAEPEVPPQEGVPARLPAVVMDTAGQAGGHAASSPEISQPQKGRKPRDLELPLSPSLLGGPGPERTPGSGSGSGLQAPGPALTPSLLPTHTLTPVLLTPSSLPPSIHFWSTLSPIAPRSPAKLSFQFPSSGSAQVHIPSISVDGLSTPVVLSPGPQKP
# In short: as §1
# GABPA = biological target: T3, GABPA (Homo sapiens, UniProt Q06546 1-454)
# T3 sequence: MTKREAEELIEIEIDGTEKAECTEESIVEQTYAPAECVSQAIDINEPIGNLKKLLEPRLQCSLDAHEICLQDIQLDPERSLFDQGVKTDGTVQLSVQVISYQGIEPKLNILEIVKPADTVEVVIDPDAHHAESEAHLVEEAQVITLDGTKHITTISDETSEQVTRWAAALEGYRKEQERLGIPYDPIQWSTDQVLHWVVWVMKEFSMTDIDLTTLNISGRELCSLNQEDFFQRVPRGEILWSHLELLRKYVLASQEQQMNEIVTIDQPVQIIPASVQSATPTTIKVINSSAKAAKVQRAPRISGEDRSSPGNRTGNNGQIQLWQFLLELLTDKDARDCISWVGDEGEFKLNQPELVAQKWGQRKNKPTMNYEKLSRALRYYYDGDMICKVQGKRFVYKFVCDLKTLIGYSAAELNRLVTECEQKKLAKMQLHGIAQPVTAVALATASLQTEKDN
# In short: as §1
# ERG = biological target: T4, ERG (Homo sapiens, UniProt P11308 1-479)
# T4 sequence: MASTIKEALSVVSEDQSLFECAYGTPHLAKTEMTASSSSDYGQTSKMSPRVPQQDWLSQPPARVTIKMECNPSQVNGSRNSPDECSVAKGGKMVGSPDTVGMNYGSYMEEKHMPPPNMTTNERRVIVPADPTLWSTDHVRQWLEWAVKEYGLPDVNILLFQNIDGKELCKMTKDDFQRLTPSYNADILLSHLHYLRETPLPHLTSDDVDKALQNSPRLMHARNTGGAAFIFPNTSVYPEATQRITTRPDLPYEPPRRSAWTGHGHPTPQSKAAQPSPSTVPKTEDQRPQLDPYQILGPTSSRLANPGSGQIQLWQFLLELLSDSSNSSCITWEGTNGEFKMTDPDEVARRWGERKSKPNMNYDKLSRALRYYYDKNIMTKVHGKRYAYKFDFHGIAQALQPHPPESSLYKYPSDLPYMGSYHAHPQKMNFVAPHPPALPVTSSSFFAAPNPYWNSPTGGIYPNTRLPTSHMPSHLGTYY
# In short: as §1
# ELF1 = ELF1 (Homo sapiens, UniProt P32519 1-619)
# In short: as §1
# EHF = biological target: T5, EHF (Homo sapiens, UniProt Q9NZC4 1-300)
# T5 sequence: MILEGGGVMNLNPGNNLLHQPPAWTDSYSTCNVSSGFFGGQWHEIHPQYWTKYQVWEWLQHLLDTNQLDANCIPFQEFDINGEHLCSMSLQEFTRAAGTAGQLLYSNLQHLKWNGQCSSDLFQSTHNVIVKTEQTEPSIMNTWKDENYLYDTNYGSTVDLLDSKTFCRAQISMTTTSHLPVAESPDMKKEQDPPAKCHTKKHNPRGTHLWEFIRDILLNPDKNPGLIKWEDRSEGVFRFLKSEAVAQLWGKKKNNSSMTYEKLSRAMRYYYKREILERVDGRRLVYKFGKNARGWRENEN
# In short: as §1
# SPI1 = SPI1 (Homo sapiens, UniProt P17947 1-270)
# In short: as §1
# SPIB = SPIB (Homo sapiens, UniProt Q01892 1-262)
# In short: as §1
# ELK3 = biological target: T6, ELK3 (Homo sapiens, UniProt P41970 1-407)
# T6 sequence: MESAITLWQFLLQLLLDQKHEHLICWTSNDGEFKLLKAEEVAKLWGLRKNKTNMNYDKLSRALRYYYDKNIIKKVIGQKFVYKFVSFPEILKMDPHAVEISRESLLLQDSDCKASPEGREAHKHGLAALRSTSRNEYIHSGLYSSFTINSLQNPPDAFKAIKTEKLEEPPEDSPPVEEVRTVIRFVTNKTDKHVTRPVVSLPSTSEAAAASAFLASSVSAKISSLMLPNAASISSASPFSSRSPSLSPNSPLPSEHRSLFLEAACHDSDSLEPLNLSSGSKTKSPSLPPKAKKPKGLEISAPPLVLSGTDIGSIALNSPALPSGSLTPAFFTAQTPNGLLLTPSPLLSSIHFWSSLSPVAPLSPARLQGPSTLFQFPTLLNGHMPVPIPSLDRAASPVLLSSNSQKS
# In short: as §1
# FEV = biological target: T7, FEV (Homo sapiens, UniProt Q99581 1-238)
# T7 sequence: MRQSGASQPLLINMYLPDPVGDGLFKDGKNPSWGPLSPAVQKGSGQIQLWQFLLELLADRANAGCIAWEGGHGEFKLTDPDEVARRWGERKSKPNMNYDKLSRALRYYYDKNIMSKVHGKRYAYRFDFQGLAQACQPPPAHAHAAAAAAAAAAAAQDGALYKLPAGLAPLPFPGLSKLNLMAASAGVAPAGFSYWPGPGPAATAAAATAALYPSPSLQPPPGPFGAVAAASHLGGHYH
# In short: as §1
# ETV5 = ETV5 (Homo sapiens, UniProt P41161 1-510)
# In short: as §1
# SPIC = biological target: T8, SPIC (Homo sapiens, UniProt Q8N5J4 1-248)
# T8 sequence: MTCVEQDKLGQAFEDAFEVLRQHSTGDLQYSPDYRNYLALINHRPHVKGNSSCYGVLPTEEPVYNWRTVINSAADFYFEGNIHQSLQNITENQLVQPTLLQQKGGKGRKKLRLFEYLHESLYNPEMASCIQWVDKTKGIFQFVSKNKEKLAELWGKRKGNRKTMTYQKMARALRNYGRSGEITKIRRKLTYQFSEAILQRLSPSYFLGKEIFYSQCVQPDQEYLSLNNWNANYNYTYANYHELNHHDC
# In short: as §1
# ELF4 = ELF4 (Homo sapiens, UniProt Q99607 1-663)
# In short: as §1
# ELK4 = biological target: T9, ELK4 (Homo sapiens, UniProt P28324-2 1-405)
# T9 sequence: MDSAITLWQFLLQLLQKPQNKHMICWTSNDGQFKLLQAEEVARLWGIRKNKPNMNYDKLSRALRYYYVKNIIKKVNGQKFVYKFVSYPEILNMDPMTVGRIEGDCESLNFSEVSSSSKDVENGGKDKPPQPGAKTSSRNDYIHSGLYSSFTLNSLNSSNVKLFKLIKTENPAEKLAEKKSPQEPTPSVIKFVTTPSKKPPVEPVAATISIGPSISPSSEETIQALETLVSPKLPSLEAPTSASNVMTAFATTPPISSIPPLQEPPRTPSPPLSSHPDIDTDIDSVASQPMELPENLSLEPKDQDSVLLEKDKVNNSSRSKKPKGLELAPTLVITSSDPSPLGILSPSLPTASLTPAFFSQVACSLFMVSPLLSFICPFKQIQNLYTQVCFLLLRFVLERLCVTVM
# In short: as §1
# ETV2 = biological target: T10, ETV2 (Homo sapiens, UniProt O00321 1-342)
# T10 sequence: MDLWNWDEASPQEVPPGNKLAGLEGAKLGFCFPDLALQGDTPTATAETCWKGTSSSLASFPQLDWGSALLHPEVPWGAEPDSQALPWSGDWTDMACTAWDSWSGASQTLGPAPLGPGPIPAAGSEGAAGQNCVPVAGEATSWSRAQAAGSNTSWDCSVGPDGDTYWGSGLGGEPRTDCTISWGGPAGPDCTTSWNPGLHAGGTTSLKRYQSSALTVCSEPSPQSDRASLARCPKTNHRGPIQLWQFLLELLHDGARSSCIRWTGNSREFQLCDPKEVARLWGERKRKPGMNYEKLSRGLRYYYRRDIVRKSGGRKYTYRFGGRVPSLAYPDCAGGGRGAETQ
# In short: as §1
# ELF3 = biological target: T11, ELF3 (Homo sapiens, UniProt P78545 1-371)
# T11 sequence: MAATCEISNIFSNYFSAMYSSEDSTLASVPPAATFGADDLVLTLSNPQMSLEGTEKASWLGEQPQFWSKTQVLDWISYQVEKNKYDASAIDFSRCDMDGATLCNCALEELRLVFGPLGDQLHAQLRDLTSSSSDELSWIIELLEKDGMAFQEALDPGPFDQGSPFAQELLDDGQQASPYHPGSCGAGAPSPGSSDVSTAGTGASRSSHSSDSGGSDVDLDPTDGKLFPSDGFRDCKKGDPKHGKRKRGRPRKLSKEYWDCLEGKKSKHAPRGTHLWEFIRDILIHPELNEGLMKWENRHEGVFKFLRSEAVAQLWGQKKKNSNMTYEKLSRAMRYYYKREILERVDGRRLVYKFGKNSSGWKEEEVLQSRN
# In short: as §1
# ETV1 = ETV1 (Homo sapiens, UniProt P50549 1-477)
# In short: as §1
# ETV1, sequence (P50549 whole entry): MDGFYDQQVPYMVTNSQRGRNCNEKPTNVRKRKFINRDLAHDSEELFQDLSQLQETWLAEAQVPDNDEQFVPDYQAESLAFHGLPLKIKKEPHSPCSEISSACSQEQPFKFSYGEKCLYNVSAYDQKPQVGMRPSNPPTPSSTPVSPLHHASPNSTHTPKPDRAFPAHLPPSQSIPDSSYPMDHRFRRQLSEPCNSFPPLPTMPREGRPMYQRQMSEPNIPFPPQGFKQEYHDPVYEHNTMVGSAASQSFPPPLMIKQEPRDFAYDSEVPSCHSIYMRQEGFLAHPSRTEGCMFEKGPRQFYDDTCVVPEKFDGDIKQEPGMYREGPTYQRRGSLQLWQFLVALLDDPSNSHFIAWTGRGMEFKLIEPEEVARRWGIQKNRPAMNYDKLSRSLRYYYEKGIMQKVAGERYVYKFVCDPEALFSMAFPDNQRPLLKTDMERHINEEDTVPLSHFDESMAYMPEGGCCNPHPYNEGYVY
# ELF1, sequence (P32519 whole entry): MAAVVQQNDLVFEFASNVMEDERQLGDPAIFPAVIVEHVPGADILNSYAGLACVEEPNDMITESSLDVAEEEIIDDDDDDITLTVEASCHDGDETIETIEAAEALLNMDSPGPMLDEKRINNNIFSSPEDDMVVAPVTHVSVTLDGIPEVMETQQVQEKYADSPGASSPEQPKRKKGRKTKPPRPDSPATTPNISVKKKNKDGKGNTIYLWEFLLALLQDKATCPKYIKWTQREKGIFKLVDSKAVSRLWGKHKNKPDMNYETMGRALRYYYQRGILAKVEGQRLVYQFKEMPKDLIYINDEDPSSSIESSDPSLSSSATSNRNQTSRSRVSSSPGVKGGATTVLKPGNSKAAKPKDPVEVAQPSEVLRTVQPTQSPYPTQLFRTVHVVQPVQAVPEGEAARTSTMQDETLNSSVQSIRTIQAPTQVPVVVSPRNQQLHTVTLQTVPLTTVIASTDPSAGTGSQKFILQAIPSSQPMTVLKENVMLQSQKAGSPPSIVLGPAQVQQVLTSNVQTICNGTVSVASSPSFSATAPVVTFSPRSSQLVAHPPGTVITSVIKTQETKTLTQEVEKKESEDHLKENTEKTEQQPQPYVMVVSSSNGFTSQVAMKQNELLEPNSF
# ELF4, sequence (Q99607 whole entry): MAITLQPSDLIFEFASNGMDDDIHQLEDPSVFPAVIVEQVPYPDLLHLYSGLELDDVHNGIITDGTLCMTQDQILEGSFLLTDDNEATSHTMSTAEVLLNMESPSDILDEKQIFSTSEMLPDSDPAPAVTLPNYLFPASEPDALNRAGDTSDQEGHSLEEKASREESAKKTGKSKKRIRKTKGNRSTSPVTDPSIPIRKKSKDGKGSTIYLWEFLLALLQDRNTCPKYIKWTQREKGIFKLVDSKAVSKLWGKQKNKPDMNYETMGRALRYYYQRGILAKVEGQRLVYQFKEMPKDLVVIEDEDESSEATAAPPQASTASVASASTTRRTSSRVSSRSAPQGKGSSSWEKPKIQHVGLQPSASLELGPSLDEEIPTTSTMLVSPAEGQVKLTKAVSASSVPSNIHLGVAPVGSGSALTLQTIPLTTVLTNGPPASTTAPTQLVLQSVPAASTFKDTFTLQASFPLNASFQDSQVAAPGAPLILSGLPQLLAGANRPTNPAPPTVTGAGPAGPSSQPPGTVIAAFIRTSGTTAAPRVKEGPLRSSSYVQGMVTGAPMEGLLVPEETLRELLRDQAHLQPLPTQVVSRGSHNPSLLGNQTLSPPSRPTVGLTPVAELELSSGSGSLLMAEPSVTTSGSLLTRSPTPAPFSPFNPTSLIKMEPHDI
# ETV5, sequence (P41161 whole entry): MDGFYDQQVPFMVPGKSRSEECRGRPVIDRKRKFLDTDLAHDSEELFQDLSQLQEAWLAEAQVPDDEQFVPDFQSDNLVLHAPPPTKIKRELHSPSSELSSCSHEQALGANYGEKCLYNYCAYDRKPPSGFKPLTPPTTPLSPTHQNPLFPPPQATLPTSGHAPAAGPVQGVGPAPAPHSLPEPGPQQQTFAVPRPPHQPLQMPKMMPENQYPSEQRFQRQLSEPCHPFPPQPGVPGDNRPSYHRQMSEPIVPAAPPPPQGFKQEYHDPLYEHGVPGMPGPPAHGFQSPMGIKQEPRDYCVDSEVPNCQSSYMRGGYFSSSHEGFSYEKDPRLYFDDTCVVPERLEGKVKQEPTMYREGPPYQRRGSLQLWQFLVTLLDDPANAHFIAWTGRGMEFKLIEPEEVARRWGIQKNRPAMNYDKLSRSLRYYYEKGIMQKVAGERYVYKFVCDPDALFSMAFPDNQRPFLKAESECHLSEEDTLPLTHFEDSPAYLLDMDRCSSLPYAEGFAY
# SPIB, sequence (Q01892 whole entry): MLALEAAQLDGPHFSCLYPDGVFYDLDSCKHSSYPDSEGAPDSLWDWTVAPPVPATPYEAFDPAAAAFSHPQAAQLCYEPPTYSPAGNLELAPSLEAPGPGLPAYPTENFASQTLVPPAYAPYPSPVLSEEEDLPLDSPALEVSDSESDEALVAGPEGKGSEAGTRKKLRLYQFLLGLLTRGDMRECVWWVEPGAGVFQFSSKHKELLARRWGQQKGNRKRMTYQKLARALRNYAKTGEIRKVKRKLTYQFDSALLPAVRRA
sequence,measurement,setting,value
CCACAT,binding signal,FLI1,"1.2 fold enrichment (6-mer frequency, TF over GST control)"
same,binding signal,ELK1,"1.3 fold enrichment (6-mer frequency, TF over GST control)"
same,binding signal,GABPA,"1.12 fold enrichment (6-mer frequency, TF over GST control)"
same,binding signal,ERG,"1.15 fold enrichment (6-mer frequency, TF over GST control)"
same,binding signal,ELF1,"1.25 fold enrichment (6-mer frequency, TF over GST control)"
same,binding signal,EHF,"1.21 fold enrichment (6-mer frequency, TF over GST control)"
same,binding signal,SPI1,"1.07 fold enrichment (6-mer frequency, TF over GST control)"
same,binding signal,SPIB,"1.16 fold enrichment (6-mer frequency, TF over GST control)"
same,binding signal,ELK3,"1.14 fold enrichment (6-mer frequency, TF over GST control)"
same,binding signal,FEV,"1.27 fold enrichment (6-mer frequency, TF over GST control)"
same,binding signal,ETV5,"1.17 fold enrichment (6-mer frequency, TF over GST control)"
same,binding signal,SPIC,"1.29 fold enrichment (6-mer frequency, TF over GST control)"
same,binding signal,ELF4,"1.21 fold enrichment (6-mer frequency, TF over GST control)"
same,binding signal,ELK4,"1.28 fold enrichment (6-mer frequency, TF over GST control)"
same,binding signal,ETV2,"1.17 fold enrichment (6-mer frequency, TF over GST control)"
same,binding signal,ELF3,"1.17 fold enrichment (6-mer frequency, TF over GST control)"
same,binding signal,ETV1,"1.21 fold enrichment (6-mer frequency, TF over GST control)"
CGACGT,binding signal,FLI1,"1.23 fold enrichment (6-mer frequency, TF over GST control)"
same,binding signal,ELK1,"1.09 fold enrichment (6-mer frequency, TF over GST control)"
same,binding signal,GABPA,"1.22 fold enrichment (6-mer frequency, TF over GST control)"
same,binding signal,ERG,"1.06 fold enrichment (6-mer frequency, TF over GST control)"
same,binding signal,ELF1,"1.11 fold enrichment (6-mer frequency, TF over GST control)"
same,binding signal,EHF,"1.14 fold enrichment (6-mer frequency, TF over GST control)"
same,binding signal,SPI1,"1.08 fold enrichment (6-mer frequency, TF over GST control)"
same,binding signal,SPIB,"1 fold enrichment (6-mer frequency, TF over GST control)"
same,binding signal,ELK3,"1.07 fold enrichment (6-mer frequency, TF over GST control)"
same,binding signal,FEV,"1.09 fold enrichment (6-mer frequency, TF over GST control)"
same,binding signal,ETV5,"1.12 fold enrichment (6-mer frequency, TF over GST control)"
same,binding signal,SPIC,"1.05 fold enrichment (6-mer frequency, TF over GST control)"
same,binding signal,ELF4,"1.21 fold enrichment (6-mer frequency, TF over GST control)"
same,binding signal,ELK4,"1.15 fold enrichment (6-mer frequency, TF over GST control)"
same,binding signal,ETV2,"1.49 fold enrichment (6-mer frequency, TF over GST control)"
same,binding signal,ELF3,"1.09 fold enrichment (6-mer frequency, TF over GST control)"
same,binding signal,ETV1,"1.05 fold enrichment (6-mer frequency, TF over GST control)"
